This is one part of a sample in which hits are shown more often than they occur.
p53ts 32C kill: p53ts cell cytotoxicity, permissive temperature. AID 924. 0.93% of 130,000 active. Potency, µM (top dose mostly 46.1 µM), actives largely listed as cytotoxic. H1299-p53A138V at 32C, ATP luminescence viability, 24 h; further: nearly all actives have a fitted effect of over 55% in size
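Viability by ATPlite luminescence after 24 h compound treatment (up to 46 uM) at the permissive 32C. Cells are H1299 carrying p53 A138V. Scale runs from DMSO basal to 100 uM tamoxifen as full kill; AC50 from Hill fits.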
Imprint erasure: genomic imprint erasure induction. mouse ES Peg3-LacZ reporter, beta-gal luminescence, 40 h. Potency, µM (highest dose often 60.7 µM), hits mostly activators. 0.02% of 110,000 active. AID 1948
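Gelatin-coated wells received 300 freshly trypsinized female ES cells with a Peg3LacZ-Neo reporter on the maternal allele, then incubated 40 hours at 37C. BetaGlo was added for 5 minutes at room temperature before a single luminescence read.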
Luciferase inh: firefly luciferase inhibition; P08659; purified firefly luciferase, luminescence, 8 min; Potency, µM (doses to about 57.1 µM), actives largely listed as inhibitors; 2.2% of 72,000 active; further: nearly all actives have a fitted effect of over 40% in size
Target sequence (P08659 whole entry, looked up): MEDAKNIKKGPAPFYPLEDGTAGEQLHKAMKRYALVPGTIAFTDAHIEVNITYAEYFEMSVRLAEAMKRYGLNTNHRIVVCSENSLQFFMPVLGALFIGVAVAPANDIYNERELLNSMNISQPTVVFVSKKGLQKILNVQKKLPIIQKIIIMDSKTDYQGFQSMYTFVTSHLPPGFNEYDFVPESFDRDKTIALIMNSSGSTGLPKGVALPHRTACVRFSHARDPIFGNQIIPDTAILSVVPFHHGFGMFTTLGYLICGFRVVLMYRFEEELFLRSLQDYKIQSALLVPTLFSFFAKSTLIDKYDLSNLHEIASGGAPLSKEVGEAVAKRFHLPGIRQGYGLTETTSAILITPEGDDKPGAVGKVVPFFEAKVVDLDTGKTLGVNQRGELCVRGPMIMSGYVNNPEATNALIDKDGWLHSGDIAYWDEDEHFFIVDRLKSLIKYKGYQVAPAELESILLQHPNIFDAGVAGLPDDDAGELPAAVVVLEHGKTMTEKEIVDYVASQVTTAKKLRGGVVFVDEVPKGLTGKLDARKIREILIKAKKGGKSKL
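Here, luciferase activity is measured as luminescence following an 8 min room-temperature reaction at 10 uM ATP, pH 7.2. Every library sample is titrated.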
IkB sig inh: suppresses IkB signaling in ABC-DLBCL reporter cells; ABC-DLBCL IkBa-CBG/CBR dual luciferase ratio, 4 h; response scale: scaled: untreated 0%, proteasome inhibitor 100%; Potency, µM (series often up to 57.1 µM); 0.04% of 110,000 active; active means well fitted curve in the direction sought with a large enough effect in the signal ratio, not every such curve was filed as active; inconclusive means small, poorly fitted or top-dose-only effect, or a change in a side signal; the % refers to the signal ratio;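 further: the direction sought is a rising ratio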
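Luminescence ratio of IκBα-fused green versus native red beetle luciferase in OCI-Ly3 cells, 4 h post-doxycycline with compound; red signal alone, scaled from basal (0%) to zero light (-100%), flagged nonspecific or cytotoxic effects.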
p53ts 39C kill: cytotoxicity in p53ts cells at nonpermissive temperature; H1299-p53A138V viability at 39C, ATP luminescence, 24 h; Potency, µM (titrated, usually from 46.1 µM), hits mostly cytotoxic; 1.5% of 130,000 active; AID 902; further: nearly all actives have a fitted effect of over 55% in size
IMPase inh: IMPase inhibition in cells | 120,000 tested, under 10 active | inhibition (IP1 accumulation), % at 46.1 µM | CHO-M1 cells, IP1 accumulation, HTRF TR-FRET ratio | P97697; active means well fitted curve in the direction sought with a large enough effect in the signal ratio, not every such curve was filed as active; inconclusive means small, poorly fitted or top-dose-only effect, or a change in a side signal; inactive means no such curve, though single readings can be large or run the other way; the % refers to the signal ratio;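 further: cells stimulated with carbachol in lithium chloride buffer; higher means more IMPase inhibition seen as more IP1 and lower FRET ratio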
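Elevated IP1 in lysates lowers TR-FRET signal (665/620 ratio and 620 channel reported). Cells were CHO-M1, given carbachol (50 uM as added) plus 50mM LiCl, pH 7.4, 30 min, 37C; compounds titrated up to 46 uM; AC50 by Hill equation.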
Each line names hits and unclear results; the compound was inactive in the other large screens. Unless noted, the call rests on the fitted dose curve; in most records, active means well fitted curve in the direction sought with a large enough effect; inconclusive means small, poorly fitted or top-dose-only effect, or another doubt; inactive means no such curve, though single readings can be large; an effect the other way counts as inactive or inconclusive.

O=C(CCCN1CCC2(CC1)C(=O)N(CCc1ccc(N=C=S)cc1)CN2c1ccccc1)c1ccc(F)cc1	none (no result: p53ts 32C kill, Imprint erasure, p53ts 39C kill, IMPase inh)
COc1cc2[nH]c(=O)n(CCCCCC(=O)N3CCN(c4cccc(C(F)(F)F)c4)CC3)c(=O)c2cc1OC	p53ts 32C kill inconclusive, IkB sig inh inconclusive, p53ts 39C kill 13µM (no result: Luciferase inh, IMPase inh)
C/C=C(\C)C(=O)O[C@@H]1C(C)=C2[C@H]([C@@H]1OC(=O)CCCCCCC)[C@@](C)(OC(C)=O)C[C@@H](OC(=O)CCC)[C@@]1(O)[C@H]2OC(=O)[C@]1(C)O	p53ts 32C kill 25µM, IkB sig inh 4µM, p53ts 39C kill 13µM (no result: Imprint erasure)
Cc1onc(-c2ccccc2Cl)c1C(=O)OCC(=O)c1ccc2c(c1)OCCO2	Luciferase inh 16µM
CC(=O)Nc1ccccc1C(=O)OCC(=O)c1ccc2c(c1)OCCO2	none (no result: p53ts 32C kill, Imprint erasure, Luciferase inh, IkB sig inh, p53ts 39C kill)
C[C@@H]1CC[C@@]2(OC1)O[C@H]1[C@@H](O)[C@H]3[C@@H]4CC[C@H]5C[C@@H](O[C@@H]6O[C@H](CO)[C@H](O[C@@H]7O[C@H](CO)[C@@H](O)[C@H](O[C@@H]8OC[C@@H](O)[C@H](O)[C@H]8O)[C@H]7O[C@@H]7O[C@H](CO)[C@@H](O)[C@H](O[C@@H]8O[C@H](CO)[C@@H](O)[C@H](O)[C@H]8O)[C@H]7O)[C@H](O)[C@H]6O)[C@H](O)C[C@]5(C)[C@H]4CC[C@]3(C)[C@H]1[C@@H]2C	IkB sig inh inconclusive, p53ts 39C kill 13µM (no result: Luciferase inh, IMPase inh)

High-throughput results deposited in PubChem BioAssay by National Center for Advancing Translational Sciences (NCATS).
